Here are results for eight molecules from PubChem BioAssay (NCI).

Structures are written as SMILES. The panel holds about 83,000 compounds, 20% with a hit somewhere; the sample as a whole holds those more often.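 Percent growth is the endpoint: 0 to 100 indicates growth inhibition (40 means 60% inhibition), 0 means no net growth, and negative values indicate cell death.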 Unmarked numbers belong to inactive results. Active and inactive are the calls of the source. The calls were made as follows: active = growth percent below 10; inactive = the rest.

Test systems include SR leukemia; RPMI-8226 leukemia; OVCAR-8 ovarian; OVCAR-5 ovarian; OVCAR-4 ovarian; IGROV1 ovarian; OVCAR-3 ovarian; HS 578T breast; NCI/ADR-RES ovarian; T-47D breast; BT-549 breast; MDA-MB-435 melanoma; SW-620 colon; MCF7 breast; HCT-116 colon; HCC-2998 colon; KM12 colon; SK-OV-3 ovarian.
Assay in all cases: NCI-60 one-dose screen, 48 h (100 = growth as untreated, 0 = no growth, -100 = all killed)
Common to all, as to conditions: 10 µM unless noted

As to `COc1ccc(NC2=C(Cl)C(=O)C(C)=C(C)C2=O)cc1`, the growth with SR leukemia was 20.6%; in the assay with RPMI-8226 leukemia, 68.8%; in the assay with OVCAR-8 ovarian it was 51.8%; in the assay with OVCAR-5 ovarian, 103%; in the assay with OVCAR-4 ovarian it was -98.7% (active); with IGROV1 ovarian, -49.1% (active). The growth in the assay with OVCAR-3 ovarian was 101%; in the assay on HS 578T breast it was 95.1%; with NCI/ADR-RES ovarian, 93.9%; with T-47D breast it was -2.17% (active); in the assay on BT-549 breast, 110%; in the assay on MDA-MB-435 melanoma, 106%. Moreover, the growth with SW-620 colon is 94.3%; in the assay with MCF7 breast, 75.9%; in the assay with HCT-116 colon, 63.4%; with HCC-2998 colon, 101%; with KM12 colon, 72.3%.

`CC(=O)NC(C)(C)C(=O)N1CCC[C@H]1C(=O)NC(C)(C)C(=O)N[C@@H](C)C(=O)NC(C)(C)C(=O)N[C@@H](C)C(=O)N[C@@H](CCC(N)=O)C(=O)NC(C)(C)C(=O)N[C@H](C(=O)NC(C)(C)C(=O)NCC(=O)N[C@@H](CC(C)C)C(=O)NC(C)(C)C(=O)N1CCC[C@H]1C(=O)N[C@H](C(=O)NC(C)(C)C(=O)NC(C)(C)C(=O)N[C@@H](CCC(N)=O)C(=O)N[C@@H](CCC(N)=O)C(=O)N[C@H](CO)Cc1ccccc1)C(C)C)C(C)C`: the growth is 83.9% [4.25 µM] with SR leukemia; 1.4% [4.25 µM] (active) with RPMI-8226 leukemia; 71.8% [4.25 µM] in the assay on OVCAR-8 ovarian; 108% [4.25 µM] with OVCAR-5 ovarian; 42.7% [4.25 µM] in the assay on OVCAR-4 ovarian; 76.9% [4.25 µM] in the assay on IGROV1 ovarian. Further, the growth with OVCAR-3 ovarian was 59.2% [4.25 µM]; in the assay with HS 578T breast, 82.8% [4.25 µM]; in the assay with NCI/ADR-RES ovarian, 99.5% [4.25 µM]; in the assay on T-47D breast it was 55.7% [4.25 µM]; with BT-549 breast, 23.5% [4.25 µM]; in the assay with MDA-MB-435 melanoma, 71% [4.25 µM]. For the same molecule, the growth in the assay with SW-620 colon was 91% [4.25 µM]; with MCF7 breast it was 17% [4.25 µM]; in the assay on HCT-116 colon, 67.7% [4.25 µM]; in the assay on HCC-2998 colon, 70.3% [4.25 µM]; in the assay with KM12 colon, 98.2% [4.25 µM].

On to `Oc1ccc(-c2nnc(SCc3ccc(O)c4ncccc34)n2-c2ccccc2)cc1`, for which the growth is 37.3% in the assay with SR leukemia; 15.5% in the assay on RPMI-8226 leukemia; 10.1% in the assay on OVCAR-8 ovarian; 34.6% in the assay with OVCAR-5 ovarian; 10.2% in the assay with OVCAR-4 ovarian; 18.7% with SK-OV-3 ovarian. Besides, the growth is 3.67% (active) with OVCAR-3 ovarian; 39.8% with HS 578T breast; 8.08% (active) with NCI/ADR-RES ovarian; 14.8% in the assay on T-47D breast; 26.9% in the assay with BT-549 breast; 21.5% in the assay on MDA-MB-435 melanoma. The growth in the assay on SW-620 colon was 16.4%; in the assay with MCF7 breast, 2.53% (active); in the assay with HCT-116 colon, 12.7%; in the assay on HCC-2998 colon it was 27.3%; in the assay with KM12 colon it was 17.3%.

As to `IP(CCCSc1n(Cc2ccc3ccccc3c2)c(-c2ccccc2)c(-c2ccccc2)[n+]1Cc1ccc2ccccc2c1)(c1ccccc1)(c1ccccc1)c1ccccc1`, the growth was 5.94% (active) with SR leukemia; 14.8% in the assay on RPMI-8226 leukemia; 38.6% with OVCAR-8 ovarian; 58.5% in the assay on OVCAR-5 ovarian; 23.2% in the assay with OVCAR-4 ovarian; 29.4% in the assay on SK-OV-3 ovarian. Besides, the growth with OVCAR-3 ovarian was 8.3% (active); in the assay with HS 578T breast, 67.1%; with NCI/ADR-RES ovarian, 94.1%; in the assay with T-47D breast it was 2.62% (active); in the assay with BT-549 breast it was 20%; with MDA-MB-435 melanoma it was 14.9%. The growth in the assay on SW-620 colon is 45.7%; in the assay with MCF7 breast, 9.71% (active); with HCT-116 colon, 14.1%; with HCC-2998 colon, 24.3%; in the assay on KM12 colon it was 4.9% (active).

In the case of `CN1CCN(Cc2ccc(NC(=O)c3cncc(C#Cc4cnc5ccc(O[C@H]6CCOC6)nn45)c3)cc2C(F)(F)F)CC1`, the growth is -22.8% (active) with SR leukemia; -15.3% (active) in the assay with RPMI-8226 leukemia; -72.6% (active) in the assay with OVCAR-8 ovarian; -62.5% (active) with OVCAR-5 ovarian; -58.9% (active) with OVCAR-4 ovarian; -26% (active) in the assay on SK-OV-3 ovarian. Further, the growth with HS 578T breast was -34.1% (active); in the assay on NCI/ADR-RES ovarian, -30.9% (active); with T-47D breast, 16.2%; with BT-549 breast, -33.9% (active); with MDA-MB-435 melanoma, -86.8% (active); with SW-620 colon it was -32.4% (active). For the same molecule, the growth with MCF7 breast is -62.6% (active); in the assay with HCT-116 colon, -88.1% (active); in the assay on HCC-2998 colon, -61.3% (active); with KM12 colon, -52.3% (active).

Consider `CN1CCN(Cc2ccc(NC(=O)c3cncc(C#Cc4[nH]nc5ncncc45)c3)cc2C(F)(F)F)CC1`, for which the growth was 48% in the assay with SR leukemia; 45.2% in the assay with RPMI-8226 leukemia; 88.7% in the assay with OVCAR-8 ovarian; 77.7% in the assay with OVCAR-5 ovarian; 88.5% in the assay with OVCAR-4 ovarian; 60.8% in the assay with SK-OV-3 ovarian. In addition, the growth in the assay with HS 578T breast was 45.9%; in the assay with NCI/ADR-RES ovarian it was 105%; with T-47D breast it was 39.2%; in the assay with BT-549 breast, 118%; in the assay with MDA-MB-435 melanoma, 38.9%; in the assay on SW-620 colon it was 31.6%. In addition, the growth in the assay with MCF7 breast is 46%; in the assay on HCT-116 colon it was 17.7%; with HCC-2998 colon, 44.3%; with KM12 colon, 10.5%.

`O=C(NNc1nc2cc(F)cc(F)c2n2cccc12)c1ncccn1`: the growth in the assay with SR leukemia was 13.2%; with RPMI-8226 leukemia, 12.7%; in the assay on OVCAR-8 ovarian it was 16.7%; in the assay on OVCAR-5 ovarian, 40.5%; with OVCAR-4 ovarian, 20.9%; in the assay on IGROV1 ovarian, 14%. For the same molecule, the growth with OVCAR-3 ovarian was 16.3%; with HS 578T breast, 42.8%; in the assay with NCI/ADR-RES ovarian, -1.21% (active); in the assay on T-47D breast, 3.06% (active); with BT-549 breast it was 20.6%; with MDA-MB-435 melanoma, 24.6%. For the same molecule, the growth in the assay on SW-620 colon was 21.6%; in the assay on MCF7 breast it was 9.91% (active); with HCT-116 colon it was 20.1%; with HCC-2998 colon it was 51.9%; in the assay with KM12 colon, 22.3%.

Turning to `COc1cc2cc(Oc3ccc(NC(=O)c4cccc(C(F)(F)F)c4)cc3)c(C)nc2cc1OCCN(C)C`, the growth was 28.6% in the assay on SR leukemia; 73.1% with RPMI-8226 leukemia; 89.8% with OVCAR-8 ovarian; 103% in the assay with OVCAR-5 ovarian; 80.5% with OVCAR-4 ovarian; 108% in the assay on SK-OV-3 ovarian. Besides, the growth is 102% in the assay with OVCAR-3 ovarian; 74.8% in the assay with HS 578T breast; 80.7% in the assay with NCI/ADR-RES ovarian; 91.2% with T-47D breast; 101% in the assay on BT-549 breast; 6.7% (active) in the assay with MDA-MB-435 melanoma. Besides, the growth in the assay with SW-620 colon is 79.5%; in the assay on MCF7 breast, 22.7%; with HCT-116 colon, 61.2%; in the assay with HCC-2998 colon, 80.3%; in the assay on KM12 colon it was 76.9%.
